Bioassay records (PubChem BioAssay)
AmpC inh no detg: AmpC beta-lactamase inhibition without detergent. P00811. AmpC nitrocefin hydrolysis, absorbance 480 nm, 0.0001% Triton. Potency, µM (series often up to 57.1 µM), inactives show at the highest dose activity change, negative = inhibition, hits mostly inhibitors. 330,000 tested, 0.52% active;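 further: plate controls were no compound for no effect and no enzyme for full effect; nearly all actives have a fitted effect of over 20% in size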
Target sequence (P00811 whole entry, looked up): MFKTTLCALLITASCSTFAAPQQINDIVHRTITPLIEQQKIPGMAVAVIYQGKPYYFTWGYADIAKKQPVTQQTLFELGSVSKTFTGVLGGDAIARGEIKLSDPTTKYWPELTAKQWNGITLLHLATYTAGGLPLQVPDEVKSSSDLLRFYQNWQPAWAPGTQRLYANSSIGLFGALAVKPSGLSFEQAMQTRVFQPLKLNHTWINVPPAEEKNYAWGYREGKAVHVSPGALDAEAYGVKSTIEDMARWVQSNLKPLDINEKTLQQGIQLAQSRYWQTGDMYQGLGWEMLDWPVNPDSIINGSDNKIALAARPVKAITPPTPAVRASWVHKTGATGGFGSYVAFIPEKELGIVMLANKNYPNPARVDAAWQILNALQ
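AmpC (5.3 nM in the dispensed reagent) in 20 mM phosphate pH 7.0 with 0.01% (detergent screen) or 0.0001% Triton X-100 was preincubated with compounds for 15 min at room temperature. Nitrocefin was then added from an 800 uM solution, and hydrolysis was followed at 480 nm.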
AMA1 RON2 block: disrupts binding of P. falciparum AMA1 to RON2; AlphaScreen AMA1-biotinylated RON2 peptide binding; AID 720542; Potency, µM (series often up to 58.2 µM), inactives show top-dose activity change, negative = inhibition, usual class: inhibitors; 360,000 tested, 0.2% active;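 further: 0% = vehicle wells and -100% = peptide control; nearly all actives have a fitted effect of over 45% in size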
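AMA1 (3D7) with his tag at 25 nM final met compounds first, then biotinylated RON2 peptide at 25 nM; detection used donor plus acceptor beads, 10 µg/mL apiece, read by AlphaScreen after 30 min at room temperature.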
NS1 inh: influenza NS1 inhibition; Potency, µM (top dose mostly 46.1 µM), without a hit: at the top dose activity, positive = more growth; 270,000 tested, 0.4% active; calls by dose curve; further: actives are rising curves; nearly all actives have a fitted effect of over 50% in size
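OD600 was taken as the measure of yeast growth restored by compound in an NS1-expressing S. cerevisiae strain. Cells had been washed out of glucose medium and diluted 1:100 into galactose -URA medium, pH 6.0.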
AmpC detergent: inhibitors of E. coli AmpC beta-lactamase with detergent. Potency, µM (doses to about 114 µM), for the others: at the highest dose activity change, negative = inhibition, usual class: inhibitors. AmpC hydrolysis of nitrocefin, absorbance 480 nm, 0.01% Triton. AID 485294. 370,000 tested, 0.041% active;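 further: 0% = no-compound wells and -100% = no-enzyme wells; nearly all actives have a fitted effect of over 25% in size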
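20 mM phosphate pH 7.0 + 0.01% (detergent screen) or 0.0001% Triton X-100; 5.3 nM AmpC reagent; cpd preinc 15 min RT; nitrocefin (800 uM stock) to start; A480 q20 s × 4 min; Activity was normalised to no-enzyme and no-compound control wells.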
Starred values were filed as active, the others as inactive; [ ] = another dose, or the depositor's remark. In the library only some 0.86% were active in any assay of this set; here they are far more common. Unless noted, the call rests on the fitted dose curve; in most records, active means well fitted curve in the direction sought with a large enough effect; inconclusive means small, poorly fitted or top-dose-only effect, or another doubt; inactive means no such curve, though single readings can be large; an effect the other way counts as inactive or inconclusive. Potency means the concentration at half of the fitted maximal effect.

`COc1cc(C(O)c2nc(-c3ccc(F)cc3OC)cs2)ccc1F` (stereo not given) gave AMA1 RON2 block 9%.
`O=C(c1ccco1)c1coc2c1cc(O)c1ccccc12` gave AmpC inh no detg -44%, AMA1 RON2 block 0%, NS1 inh 0% and AmpC detergent -2%.
`Cc1ccc(Nc2nc(C)cc(C)c2C#N)c(C)c1` gave AMA1 RON2 block 6%.
C=C(C)COc1ccc2c(c1)CCC1C2CC[C@]2(C)C(=O)/C(=N/O)CC12 (stereo not given in full) was read as NS1 inh 13%.
Screening Cc1ccc(C2=NN(S(C)(=O)=O)C(c3cccs3)C2)cc1 (stereo not given) returned AmpC inh no detg -26%, AMA1 RON2 block 0%, NS1 inh 1% and AmpC detergent -13%.
`O=C(CSc1n[nH]c(-c2ccc(S(=O)(=O)N3CCCCC3)cc2)n1)Nc1nccs1` gave AmpC inh no detg 14µM*, AMA1 RON2 block -1%, NS1 inh -4% and AmpC detergent inconclusive.
For COc1ccc(Br)cc1/C=N/N1CCN(Cc2ccccc2Cl)CC1 the results were AmpC inh no detg -12%, AMA1 RON2 block 8.9µM*, NS1 inh -2% and AmpC detergent inconclusive.
For O=C(O)C1=NN(c2cc(Cl)c(S(=O)(=O)O)cc2Cl)C(=O)C1 the results were AMA1 RON2 block 2.8µM*.
For CCCCCC(=O)Nc1ccc(C2C(=O)c3ccccc3C2=O)cc1 the results were AmpC inh no detg -53%, AMA1 RON2 block 12%, NS1 inh 9% and AmpC detergent -3%.
Screening Cc1[nH]c2ccccc2c1/C=N\NC(=O)c1ccccc1Cl returned AMA1 RON2 block 9%.
Screening Cn1cccc1/C=C1\SC(=S)N(NC(=O)c2ccccc2O)C1=O returned AmpC inh no detg -44%, AMA1 RON2 block 9%, NS1 inh -7% and AmpC detergent 2%.
For Cc1nn(-c2nnc(NC3CCCCC3)nn2)c(C)c1Br the results were AmpC inh no detg 5%, AMA1 RON2 block 1%[11.6 µM], NS1 inh -22% and AmpC detergent 100µM*.
For COc1ccc(C)cc1NC(=O)c1ccc2c(c1)N(Cc1cccc(Cl)c1)C(=O)c1ccccc1S2=O (stereo not given) the results were AmpC detergent 4%.
Screening Cc1ccc(S(=O)(=O)N(C)c2ccc(OCC(=O)Nc3nnc(C4CC4)s3)cc2)cc1 returned AmpC inh no detg 14µM*, AMA1 RON2 block 14% and AmpC detergent -2%.
For CC(=O)c1c(COC(=O)c2ccc(C)cc2)nc2ccccc2[n+]1[O-] the results were AmpC inh no detg -14%, AMA1 RON2 block -11%, NS1 inh -5% and AmpC detergent -4%.
Screening COC(=O)C1CCN(c2c([N+](=O)[O-])cc(C(F)(F)F)cc2[N+](=O)[O-])CC1 returned AmpC inh no detg 0.25µM*, AMA1 RON2 block -23%, NS1 inh -4% and AmpC detergent 3%.
For CS(=O)(=O)N(CC(=O)NN=C1CCCCCC1)c1ccc(Oc2ccccc2)cc1 the results were AmpC inh no detg -21%, AMA1 RON2 block 12% and AmpC detergent 10%.
`Cc1cc(NC(=O)CC2(CC(=O)O)CCCC2)n(C)n1` gave AmpC inh no detg -11%, AMA1 RON2 block -5%, NS1 inh -37% and AmpC detergent 0%.
O=C1c2ccccc2C(=O)c2c(Nc3ccc(CCO)cc3)ccc(O)c21 was read as AmpC inh no detg 5%, AMA1 RON2 block 8.9µM*, NS1 inh 5% and AmpC detergent -7%.
For Cc1ccc(S(=O)(=O)NCc2ccc3c(c2)cc(C)n3C)cc1 the results were AmpC inh no detg 25µM*, AMA1 RON2 block -11%, NS1 inh inconclusive and AmpC detergent inconclusive.
CCN1/C(=C2\C(=O)N(C)C(=S)N2C)C=Cc2ccccc21 was read as AmpC inh no detg -4%, AMA1 RON2 block inconclusive, NS1 inh -11% and AmpC detergent 0%.
CCOC(=O)c1c(C)[nH]c(=S)c(C#N)c1-c1ccc(Cl)cc1 was read as AmpC inh no detg 28µM*, AMA1 RON2 block 75%, NS1 inh inconclusive and AmpC detergent -6%.
For COC(=O)C(CC(=O)c1ccc(Cl)cc1)c1ccc(C(C)C)cc1 (stereo not given) the results were AmpC inh no detg 0.25µM*, AMA1 RON2 block 7%, NS1 inh -16% and AmpC detergent 1%.
